# PTHR1 ag: qHTS for PTHR1 Agonists: Primary Screen; Parathyroid hormone/parathyroid hormone-related peptide receptor (Homo sapiens), Q03431; HEK293 GP2 PTHR1 cells, GloSensor cAMP luminescence, 1 h; Potency, µM (titrated, usually from 115 µM), actives largely listed as activators; 0.075% of 410,000 active; note: nearly all actives have a fitted effect of over 55% in size
#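 HEK-293-derived GP2 cells expressing PTHR1 and a GloSensor cAMP reporter, 3,000/well, plated overnight, given luciferin plus IBMX (each 0.5 mM as added) for 1 h at 37 °C, then compound for 1 h at 37 °C. Luminescence was read after 15 min at room temperature.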
# B2AR arrestin: qHTS assay of beta-arrestin-biased ligands of beta2-adrenergic receptor; Beta-2 adrenergic receptor (Homo sapiens), P07550; beta-arrestin recruitment to beta2AR, cell-based reporter; Potency, µM (series often up to 46.1 µM), actives largely listed as activators; 0.02% of 330,000 active; AID 492947, 2010; note: nearly all actives have a fitted effect of over 65% in size
# DRD3 agonist: qHTS of D3 Dopamine Receptor Agonist: qHTS; 0.58% of 410,000 active; max activation, %; D3R DiscoveRx beta-arrestin cells, luminescence, 90 min; in the data active = max activation above about 30%
# Target sequence (P35462 whole entry, looked up): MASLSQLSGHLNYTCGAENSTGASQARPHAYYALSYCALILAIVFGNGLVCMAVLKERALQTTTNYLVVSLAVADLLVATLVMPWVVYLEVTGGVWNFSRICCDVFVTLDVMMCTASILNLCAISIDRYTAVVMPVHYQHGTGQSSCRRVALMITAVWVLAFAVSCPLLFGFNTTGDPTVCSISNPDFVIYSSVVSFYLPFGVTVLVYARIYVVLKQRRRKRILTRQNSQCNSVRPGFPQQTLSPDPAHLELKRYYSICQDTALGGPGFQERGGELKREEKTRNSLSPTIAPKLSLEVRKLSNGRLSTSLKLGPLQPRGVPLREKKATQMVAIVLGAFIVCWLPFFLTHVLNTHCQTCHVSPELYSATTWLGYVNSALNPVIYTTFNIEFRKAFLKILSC
#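 Cells at 1500/well, incubated overnight, then treated with pinned compounds (dopamine as control) for 90 min at 37 degrees C. DiscoveRx reagent added for 30 - 60 minutes at room temperature; luminescence read.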
# BRCA1 expr act: qHTS Assay to Identify Small Molecule Activators of BRCA1 Expression | MCF7-BRCA1-FFLuc reporter, luminescence, 48 h; response scale: scaled: vehicle 0%, 10 µM genistein 100% | Potency, µM (top dose mostly 46.1 µM), usual class: activators | 1.1% of 380,000 active | AID 624202, 2012; note: nearly all actives have a fitted effect of over 80% in size
#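 Using MCF7 cells harboring a BRCA1 firefly luciferase reporter, plated 2 h before compound pinning, the screen measured luminescence after 48 h incubation. Responses were normalized to DMSO and 10 microM genistein, then fitted for concentration-effect.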
# D3 antag: qHTS of D3 Dopamine Receptor Antagonist: qHTS. D(3) dopamine receptor (Homo sapiens), P35462. D3R cells, DiscoveRx beta-arrestin luminescence, antagonist mode; hits give low values. max response, negative = inhibition, %. 2.5% of 360,000 active. AID 652054, 2013; in the data active = max response below about -50%; inconclusive = no clear call, values can overlap the other calls
#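 Cells expressing the human receptor were seeded at 1500 cells/well, incubated overnight at 37 degrees C in 5% CO2, then exposed to library compounds with dopamine controls for 90 minutes at 37 degrees C before luminescent detection.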
# RGS4 inh: Inhibitors of Regulator of G Protein Signaling (RGS) 4: qHTS; Transcreener GDP fluorescence polarization, RGS4-accelerated GTP hydrolysis; 0.039% of 390,000 active; Potency, µM (doses to about 114 µM), usual class: inhibitors; Regulator of G-protein signaling 4 (Homo sapiens), P49798; note: nearly all actives have a fitted effect of over 75% in size
# Target sequence (P49798 whole entry, looked up): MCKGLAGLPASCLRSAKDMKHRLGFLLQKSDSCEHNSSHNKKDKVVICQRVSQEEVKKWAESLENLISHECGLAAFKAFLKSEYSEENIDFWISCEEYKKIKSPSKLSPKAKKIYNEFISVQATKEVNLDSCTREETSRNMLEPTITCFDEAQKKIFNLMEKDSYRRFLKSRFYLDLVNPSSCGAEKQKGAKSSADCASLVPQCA
#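 MLSMR compounds (23 nl, pin-transferred) preincubated 10 min at room temperature with a 500nM (2x) first reagent, then RGS4 at 900nM (2x) plus Transcreener GDP mix added; fluorescence polarization (620/688 nm) read before and after 90 min at 30 °C.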
# A number is an active result; i = inactive; ? = inconclusive; nt = not tested or not shown; ! = not confirmed by another sample; [ ] = dose if it differs, or a comment. Rows were chosen to be rich in hits. Some 3.7% of all compounds tested hit in one or more screens of this group. Unless noted, calls come from the whole dose curve; as a rule, active = well fitted curve in the direction sought with a large enough effect; inconclusive = small, poorly fitted or top-dose-only effect, or another doubt; inactive = no such curve, though single readings can be large; an effect the other way counts as inactive or inconclusive.
SMILES,PTHR1 ag,B2AR arrestin,DRD3 agonist,BRCA1 expr act,D3 antag,RGS4 inh
O=C(CN1CCN(c2cccc(C(F)(F)F)c2)CC1)Nc1cccc(C(F)(F)F)c1,i,i,i,i,?,i
COc1ccc(C2=NN(C(=O)COC(=O)c3ccc(S(C)(=O)=O)c([N+](=O)[O-])c3)C(c3ccco3)C2)cc1 (stereo not drawn),i,i,i,i,-56.3,i
CCOC(=O)c1ccc(NC(=O)CCn2nnc3ccccc32)cc1,i,?,i,i,i,i
COc1ccc(OC)c(-c2cc(C(=O)Nc3sc4c(c3C#N)CCC(C)C4)c3ccccc3n2)c1 (stereo not drawn),i,i,i,i,i,i
Cc1cccc(-n2cc(CN3CCN(c4ccccn4)CC3)c(-c3cccc(F)c3)n2)c1,i,i,i,i,?,i
c1ccc(Cc2nc(-c3ccccn3)no2)cc1,i,i,i,5µM,i,i
CCC(C)[C@H]1COCCS(=O)(=O)N1Cc1ccccc1F (stereo partly drawn),i,i,i,i,i,i
O=C(CSc1ncccn1)N1CCCc2ccccc21,i,i,i,i,i,i
CCCCCc1cc(=O)oc2c(C(CCN3CCN(c4ccccc4)CC3)c3ccc(N(C)C)cc3)c(OC)cc(OC)c12 (stereo not drawn),i,i,i,i,-51.7,i
COc1ccc(CN2CCN(CCCc3ccccc3)C(CCO)C2)c(O)c1 (stereo not drawn),i,i,i,i,i,i
O=[N+]([O-])c1ccc(COc2ccccc2/C=N/O)cc1,i,i,i,10µM,i,i
Cc1[nH]c2c(C)cccc2c1CCNC(=O)c1ccc2c(c1[N+](=O)[O-])C(=O)c1ccccc1C2=O,i,i,i,i,-56.2,i
Cc1[nH]nc(SCC(=O)N2CCCCCC2)c1[N+](=O)[O-],i,i,i,7.9µM,i,i
CCCOc1ccc(OCCNC2CCCC2)cc1,i,i,i,i,i,i
COc1cccc(NC(=O)N(C)C[C@@H]2OCc3cnnn3CCCC(=O)N([C@@H](C)CO)C[C@H]2C)c1,i,nt,i,i,?,nt
CC(=O)Nc1cc(NC(C)=O)c(N=Nc2ccccc2)cc1C,i,i,i,3.5µM,i,i
O=C(Nc1ccc(F)cc1)c1cccc(C(=O)Nc2ccc(F)cc2)c1,i,i,i,i,i,i
Cc1nn(-c2ccccc2)c2nc(=O)n(-c3ccccc3)cc12,i,i,i,i,-65,i[11.4 µM]
Cc1c(C2=CCN(S(=O)(=O)c3ccc(CC(C)C)cc3)CC2)c2ccccc2n1CC(=O)N1CCCC1,45µM,nt,i,nt,nt,i
O=C(CCC(=O)N1CCOc2ccccc21)NCc1cccs1,i,nt,i,nt,nt,i
CC(C)C[C@@H](CN)NC(=O)c1nc[nH]c1C(=O)N[C@@H](CC(C)C)C(=O)CNC[C@H](C)NC(=O)c1nc[nH]c1C(=O)N[C@@H](CC(=O)O)C(=O)O,i,nt,46.0,i,i,i
CCOC(=O)Cc1csc(NC(=O)c2cc3c(s2)CCCC3)n1,i,i,i,i,i,i
CCc1c(C)c2ccc(OCC(=O)OC(C)C)c(C)c2oc1=O,i,i,40.8,i,i,i
O=C(O)c1ccc(Cl)c(S(=O)(=O)NCC2CCCO2)c1 (stereo not drawn),i,i,i,i,-54,i
O=C(Nc1ccccc1Cl)c1ccc2nccnc2c1,i,i,i,5.01µM,i,i
SMILES,PTHR1 ag,B2AR arrestin,DRD3 agonist,BRCA1 expr act,D3 antag,RGS4 inh
Fc1ccc(CNC2CCN(Cc3ccccc3)CC2)cc1,i,i,i,i,i,i
Cc1ccc(C(=O)NC2CCN(CC(=O)NC3CCC(C)CC3)CC2)cc1 (stereo not drawn),i,i,i,i,i,i
CCOC(=O)C1=C(COC(=O)c2cc(S(=O)(=O)N(C)C)ccc2C)NC(=O)NC1C (stereo not drawn),i,i,i,i,i,i
COC(=O)N/N=C/c1cc([N+](=O)[O-])cc(Br)c1O,i,i,i,i,-98,i
Cc1ccc2cccc(N=Cc3c(C)[nH]n(-c4ccccc4)c3=O)c2n1,i,i,i,i,-98.7,i
COc1ccc(-c2nnc(N(C)C(=O)c3ccno3)s2)cc1,i,i,i,5µM,i,i
CN(CCCCOc1ccc(F)cc1)Cc1ccccc1,i,i,i,i,-83,i
CCOc1ccc(NC(=O)c2ccc3c(c2)OCCO3)cc1S(=O)(=O)N(CC)CC,i,i,i,i,i,i
O=C(COc1ncnc2ccccc12)NCc1ccc2c(c1)OCO2,i,i,i,i,i,i
COc1ccc(OC)c(-c2cc(C(=O)Nc3c(C)nn(Cc4ccccc4)c3C)no2)c1,i,i,35.5,i,i,i
Cn1c(SCC(=O)Nc2nc(C(C)(C)C)cs2)nnc1C1CC1,i,i,i,i,i,i
Nc1ccccc1SCc1csc(-c2ccc(Cl)cc2)n1,i,i,i,i,i,i
O=C(CN1CCN(S(=O)(=O)c2ccc(F)c(Cl)c2)CC1)N1CCOCC1,i,i,i,i,i,i
CCCN(CC1CC1)c1cc2c(c3c1ccn3C)C1CCC2C1 (stereo not drawn),i,nt,i,i,?,nt
CCCCN1C(=O)c2[nH]nc(-c3ccccc3O)c2C1c1ccc(OCc2ccccc2)cc1 (stereo not drawn),22µM,nt,i,nt,nt,i
CC(NC(=O)CN(C)S(=O)(=O)c1ccc(Br)s1)c1ccccc1 (stereo not drawn),i,i,i,i,i,i
Cn1cc(-c2nc3ccccc3[nH]2)c2ccccc21,i,i,i,11µM,i,i
CC(C)(C)c1nn(-c2ccccc2)c2[nH]c(=O)c(C=O)cc12,i,i,i,i,-101,i
Cc1ccc(Nc2cc(C)c3c(O)cccc3n2)cc1C,i,i,i,5.62µM,i,i
O=C(Nc1ccc(Nc2ccccc2)cc1)c1cc([N+](=O)[O-])ccc1Cl,i,i,i,i,-51,i
COc1ccccc1-c1noc(-c2cc(OC)c(OC)c(OC)c2)n1,i,i,i,i,i,i
O=C(CSc1nnc(-c2ccccc2F)o1)N1CCCC1,i,i,i,?,i,i
CCOC(=O)[C@]12CCC=C1N(Cc1ccccc1)C(=O)[C@H](CC(=O)NCC1CCCCC1)C2,i,nt,i,i,i,nt
CC(C)CC1Nc2ncnc(N3CCN(c4ccccn4)CC3)c2N(Cc2ccc(Br)cc2)C1=O (stereo not drawn),i,i,i,i,-99.1!,i
COc1cccc(NC(=O)Nc2nc(-c3ccc(OC)c(OC)c3)cs2)c1,i,i,49,i,i,i
CCc1ccccc1NS(=O)(=O)c1ccc2c(c1)NC(=O)CC(=O)N2,i,i,i,i,i,i
CCCCCc1nn2cc(-c3ccccc3)nc2s1,i,nt,37,i,nt,i

# Screening results as filed in PubChem.
